Source: PubChem BioAssay (National Center for Advancing Translational Sciences (NCATS))
VP16 counter: inhibits Gal4-VP16 luciferase reporter, ROR gamma counter-screen. Drosophila S2 Gal4-VP16 UAS-luciferase, luminescence, 20 h. Potency, µM (series often up to 53.6 µM), inactives show top-dose activity, negative = inhibition, actives largely listed as inhibitors. 310,000 compounds, 3.5% hits. AID 2546;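 further: Gal4-VP16 expression switched on by copper sulfate through the metallothionein promoter; potency means the concentration at half of the fitted maximal effect; nearly all actives have a fitted effect of over 50% in size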
RORgamma inh: blocks mouse ROR gamma transcriptional activity; 310,000 compounds, 5.4% hits; AID 2551; Potency, µM (top dose mostly 53.6 µM), for the others: at the highest dose activity change, negative = inhibition, actives largely listed as inhibitors; Drosophila S2 Gal4-RORgamma UAS-luciferase reporter, 20 h; P51450; further: potency means the concentration at half of the fitted maximal effect; nearly all actives have a fitted effect of over 60% in size
Target sequence (P51450 whole entry, looked up, the tested form may be a part): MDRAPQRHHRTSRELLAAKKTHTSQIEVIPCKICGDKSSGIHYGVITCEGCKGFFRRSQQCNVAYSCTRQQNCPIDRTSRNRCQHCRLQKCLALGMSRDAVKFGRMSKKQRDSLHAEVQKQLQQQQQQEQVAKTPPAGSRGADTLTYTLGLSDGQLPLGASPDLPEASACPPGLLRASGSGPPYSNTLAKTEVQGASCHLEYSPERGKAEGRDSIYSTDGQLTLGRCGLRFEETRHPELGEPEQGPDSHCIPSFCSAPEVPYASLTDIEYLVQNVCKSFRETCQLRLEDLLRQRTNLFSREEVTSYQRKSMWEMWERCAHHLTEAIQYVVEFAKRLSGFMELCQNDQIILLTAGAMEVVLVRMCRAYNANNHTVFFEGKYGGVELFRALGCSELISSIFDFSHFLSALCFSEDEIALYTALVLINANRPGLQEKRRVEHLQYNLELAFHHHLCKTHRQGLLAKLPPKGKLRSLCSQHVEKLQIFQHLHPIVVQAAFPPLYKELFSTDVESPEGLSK
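Luciferase reporter read in Schneider cells carrying Gal4-RORγ (mouse) and UAS-Photinus luciferase; cells given compound 1 h before 700 uM copper sulfate induction, then incubated 20 h at ambient temperature.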
ELG1 DNA repair: inhibitors of ELG1-dependent DNA repair in HEK293T cells | HEK293T ELG1-luciferase reporter, luminescence, 16 h; DNA damage induced by 5-fluorouridine | Potency, µM (highest dose often 46.1 µM), for the others: at the highest dose activity change, negative = inhibition, usual class: inhibitors | 330,000 compounds, 2.3% hits | AID 504467; further: potency means the concentration at half of the fitted maximal effect; nearly all actives have a fitted effect of over 55% in size
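Reporter activity after DNA damage by 5-fluorouridine is monitored. Compound-treated cells incubate 16 hr at 37 °C, then ONE-Glo is added for 30 min before luminescence reading.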
DT40 TDP1 no CPT: qHTS for Inhibitors of human tyrosyl-DNA phosphodiesterase 1 (TDP1): qHTS in cells in absence of CPT. AID 686978, 2013. DT40 Tdp1-/- hTDP1 cells, no CPT, ATP luminescence, 48 h. Potency, µM (series often up to 46.2 µM), for inactives: top-dose activity change, negative = growth inhibition, usual class: inhibitors. 420,000 compounds, 15% hits; further: potency means the concentration at half of the fitted maximal effect; nearly all actives have a fitted effect of over 55% in size
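No-CPT arm: Tdp1-/-;hTDP1 DT40 cells (400/well) plus compounds, incubated ≥48 hr at 37 °C. Readout CellTiter-Glo luminescence.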
TDP1 cell CPT: DT40-hTDP1 cell growth loss with CPT | Potency, µM (top dose mostly 46.2 µM), without a hit: at the highest dose activity change, negative = growth inhibition, usual class: inhibitors | chicken DT40 Tdp1-/-;hTDP1 cells + 20 nM CPT, ATP luminescence, 48 h | 420,000 compounds, 12% hits; further: potency means the concentration at half of the fitted maximal effect; nearly all actives have a fitted effect of over 55% in size
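Chicken DT40 Tdp1-/- cells stably complemented with human TDP1 were seeded at 400 cells/well in medium containing 20 nM camptothecin, exposed to pin-transferred compounds, and grown at 37 °C for at least 48 hr. Viability was read as ATP luminescence.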
IL1B secr inh: inhibitors of inflammasome signaling (IL-1 beta secretion) | THP-1 LPS/ATP IL-1B secretion, AlphaLISA, 16 h; hits give low values | activity change, % at 57.5 µM | 360,000 compounds, 4.7% hits; in the data active means activity change below about -50%; inconclusive means mostly about -30% to -49%
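Secreted IL-1B measured by AlphaLISA bead assay after 16 h compound exposure of THP-1 cells; compounds (final up to 57.5 uM) added 1 h before LPS (250 ng/mL) and ATP (1.25 mM) stimulation; lower signal means less secretion.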
The depositor's hits bear a star; ? = inconclusive; · = no result shown; [ ] = another dose, or the depositor's remark. Shown are actives, neighbours in structure and some others; about 21% of the full set was active somewhere. Unless noted, the call rests on the fitted dose curve; in most records, active means well fitted curve in the direction sought with a large enough effect; inconclusive means small, poorly fitted or top-dose-only effect, or another doubt; inactive means no such curve, though single readings can be large; an effect the other way counts as inactive or inconclusive. On the % scale 0 is the no-effect control and ±100 the full control effect.

SMILES	VP16 counter	RORgamma inh	ELG1 DNA repair	DT40 TDP1 no CPT	TDP1 cell CPT	IL1B secr inh
Nc1ccc(C(=O)O)cc1[N+](=O)[O-]	-10%	-9%	-2%	3%	4%	15
CC(=O)N1c2ccc(S(=O)(=O)NCC3CCC(C(=O)Nc4cccc(C)c4)CC3)cc2CC1C (stereo unspecified)	·	·	·	15µM*	16µM*	·
COc1cccc(CNc2nc3cc(-c4ccccc4CO)sc3c(=O)n2C)c1	·	·	·	?	18µM*	-10
CCNc1ncc2nc(-c3cccs3)c(=O)n(-c3ccccc3)c2n1	-17%	-25%	·	-6%	-18%	·
Nc1ccc(-c2cc(NC=O)c3ncc(-c4cccc(C(F)(F)F)c4)n3c2)cn1	·	·	·	10µM*	16µM*	-22
CCCOc1cccc(C(=O)Nc2ccc(-c3nc4ccccc4o3)cc2)c1	·	·	·	13µM*	?	·
COc1ccc(C(O)Cn2ccsc2=NC(C)=O)cc1 (stereo unspecified)	4%	-20%	9%	?	23µM*	26
CCCCS(=O)(=O)N1CCCC(C(=O)NCC2CCCO2)C1 (stereo unspecified)	-4%	0%	-1%	9%	3%	-4
CC(=O)N1CC=C2C(C#N)=C(N)C(C#N)(C#N)[C@H](c3ccoc3)[C@H]2C1	-4%	-21%	2%	-2%	-27%	4
COc1ccc(-c2cc(C(=O)N(C)CC(=O)Nc3cccc(F)c3)c3ccccc3n2)cc1OC	·	·	·	21µM*	21µM*	-2
CC(=O)Nc1cccc(C(=O)OCc2csc(CC(=O)Nc3ccccc3C)n2)c1	·	·	-19%	-5%	5%	7
C=CCN(C(=O)c1ccccc1)c1ccc(OC)cc1	3%	-16%	?	22µM*	13µM*	3
COc1ccc(C(=O)C[n+]2ccc(-c3nnc4n3CCC4)cc2)cc1	-1%	-1%	11%	0%	-7%	0
CC1(NC(=O)CCc2ccccc2)CCN(CCCc2ccccc2)C1=O (stereo unspecified)	·	·	0%	?	15µM*	24
CN(C(=O)c1cccc(NC(=O)Cc2cccc(NC(=O)C3CCN(C(=O)c4ccccc4)CC3)c2)c1)C1CCCC1	·	·	·	?	?	-3
COc1ccc(/C=N/NC(=O)c2cccc([N+](=O)[O-])c2)cc1OC	-2%	-39%	1%	9%	-10%	-8
O=[N+]([O-])c1ccc(NC(=S)NCc2ccc(F)cc2)cc1	?	?	?	15µM*	?	-100*
CSc1nc2c(sc3ccccc32)c(=O)n1Cc1ccc(C)cc1	·	·	·	16µM*	21µM*	·
Cc1ccc(C(=O)NCC(=O)NCC(c2cccs2)N(C)C)cc1C (stereo unspecified)	·	·	0%	-2%	-19%	9
COc1ccccc1C1CCN(Cc2ccc(Cl)c(Cl)c2)CC1	3%	4%	-11%	?	?	36
CS(=O)(=O)N(CC(=O)N/N=C/c1ccccc1C(=O)O)c1cccc(Cl)c1Cl	-3%	-8%	6%	0%	-14%	18
Cc1ccc(S(=O)(=O)c2ncccc2[N+](=O)[O-])cc1	5.6µM*	5.6µM*	?	0.65µM*	1.2µM*	-102*
Cc1ccc(S(=O)(=O)Nc2ccc3c(c2)CCCN3C(=O)c2cccs2)cc1C	·	·	·	16µM*	21µM*	·
Cc1nc(-c2cccc(S(=O)(=O)N3CCCCC3)c2)cs1	10%	7%	-8%	-26%	-14%	-89*
C(=N\Nc1nc(-c2cccnc2)nc2ccccc12)/c1ccccc1	-10%	?	?	16µM*	?	·
COc1ccc(/C=C/C(=O)c2ccccc2)c(OC)c1	-7%	16%	?	-19%	-22%	0
CC(=O)N(c1ccc2oc(=O)sc2c1)S(=O)(=O)c1ccc(C(=O)O)cc1	-1%	4%	8%	-16%	1%	12
